Drawing on PubChem BioAssay (NCI), this text covers growth inhibition for 36 compounds.

Molecules are shown by their SMILES. About 79,000 compounds went through this panel and 15% of them were active in at least one assay; those are over-represented in the sample as a whole. Unmarked numbers belong to inactive results. Calls of active or inactive are those of the source. Rule as the data show it: active = growth inhibition above about 70%; inactive = the rest.

A short description of assay [1]: NCI Yeast Anticancer Drug Screen. Data for the rad50 strain (AID 155).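 Also: 0% = growth of vehicle-only cultures of the same strain.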 The conditions noted are these: S. cerevisiae rad50 strain growth inhibition; at 50.0 µM; active compounds read high. An outline of the steps:
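Vehicle-treated cultures provide the reference for the growth inhibition reported for compound-exposed, repair-deficient yeast.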

The nature of assay [2]: NCI Yeast Anticancer Drug Screen. Data for the mec2-1 strain (AID 157). The conditions noted are these: S. cerevisiae mec2-1 strain, at 50.0 µM, active compounds read high. The method in brief: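 Growth inhibition is read against vehicle-treated controls after compound exposure of the mec2-1 yeast strain, which is defective in DNA damage repair or cell cycle control.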
The nature of assay [3]: NCI Yeast Anticancer Drug Screen. Data for the sgs1 mgt1 strain (AID 161).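 Also: 0% = growth of cultures given vehicle only.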 The conditions noted are these: S. cerevisiae sgs1 mgt1 strain, at 50.0 µM, active compounds read high. The method in brief:
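Compounds are added to genetically altered yeast, and growth is compared with cultures given vehicle alone to give percent inhibition.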

The nature of assay [4]: NCI Yeast Anticancer Drug Screen. Data for the cln2 rad14 strain (AID 165).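 Also: 0% = growth equal to vehicle treated cultures.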 The conditions noted are these: S. cerevisiae cln2 rad14 strain, at 50.0 µM, active compounds read high. The method in brief: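 Growth inhibition, relative to vehicle-treated controls, is the read-out. The test organism is a yeast strain with defined genetic alterations, cln2 rad14.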
Assay [5] can be described thus: NCI Yeast Anticancer Drug Screen. Data for the bub3 strain (AID 167). The conditions noted are these: S. cerevisiae bub3 mutant strain, at 50.0 µM, active compounds read high. An outline of the steps: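 Mutant yeast screening strain plus compound; vehicle-treated cultures serve as the 0% inhibition reference.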
Assay [6] can be described thus: NCI Yeast Anticancer Drug Screen. Data for the mlh1 rad18 strain (AID 175). The conditions noted are these: S. cerevisiae mlh1 rad18 strain growth inhibition; at 50.0 µM; active compounds read high. An outline of the steps:
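Cells of a genetically altered yeast strain, deficient in DNA damage repair, were treated with compound. Their growth was then compared with that of vehicle-treated cultures to give inhibition.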

For `COC(=O)C1CCc2c(ccc3cc(OC)ccc23)C1(C)C(=O)OC` (stereo unspecified), the growth inhibition in assay [1] was -14.5%; in assay [2], -7.65%; in assay [3] it was -7.4%; in assay [4], -40.1%; in assay [5], -2.2%; in assay [6] it was -10.2%.

As to `Cc1cccc(-c2nc(N)nc(N)n2)c1`, the growth inhibition is 11.8% in assay [1]; -9.45% in assay [2]; -1.05% in assay [3]; 18.6% in assay [4]; 7% in assay [5]; 22.4% in assay [6].

Turning to `Cc1cc([N+](=O)[O-])ccc1Sc1c2ccccc2nc2ccccc12`, the growth inhibition was -63.5% in assay [1]; -16.2% in assay [2]; -13.8% in assay [3]; 11.3% in assay [4]; -17.5% in assay [5]; -18.9% in assay [6].

For `Cc1c(C)c(C)c(S(=O)(=O)NCCCNS(=O)(=O)c2c(C)c(C)c(C)c(C)c2C)c(C)c1C`, the growth inhibition is 3.85% in assay [1]; -28.7% in assay [2]; -7.2% in assay [3]; 7.7% in assay [4]; -4.95% in assay [5]; -1.1% in assay [6].

`O=C(CN(Cc1ccccc1)Cc1ccccc1)NC(=O)c1ccccc1`: the growth inhibition in assay [1] is 4.5%; in assay [2], -7.9%; in assay [3], 8.45%; in assay [4], -36.4%; in assay [5], 9.55%; in assay [6] it was -10.4%.

For `Cc1cc(C(=O)N/N=C/c2cc(Cl)cc(Cl)c2O)c2cc(Br)ccc2n1`, the growth inhibition in assay [1] was 61.5%; in assay [2] it was 25.4%; in assay [3], 54%; in assay [4] it was 15.9%; in assay [5], -0.2%; in assay [6] it was 45%.

With `COc1ccc(-c2c3c(n(C4OC(COC(C)=O)C(OC(C)=O)C(OC(C)=O)C4OC(C)=O)c(=S)c2C#N)CC(C)(C)CC3=O)cc1` (stereo unspecified), the growth inhibition is -2.05% in assay [1]; -0.8% in assay [2]; 10.8% in assay [3]; -9.35% in assay [4]; -0.05% in assay [5]; 8.9% in assay [6].

Turning to `N=C1C(=O)C(=N)c2ccccc2-c2ccccc21`, the growth inhibition was -31% in assay [1]; -48.8% in assay [2]; -14.7% in assay [3]; -0.05% in assay [4]; -36.6% in assay [5]; -23.9% in assay [6].

`C=C(C)C1Cc2cc(C(C)=O)ccc2O1` (stereo unspecified): the growth inhibition was 12.7% in assay [1]; -11.7% in assay [2]; 9.55% in assay [3]; 5.8% in assay [4]; -4% in assay [5]; -59.2% in assay [6].

On to `O=C(c1ccc(Cl)c(Cl)c1)n1c2ccccc2c2ccccc21`, for which the growth inhibition is -0.65% in assay [1]; -47.5% in assay [2]; -12.3% in assay [3]; 3.8% in assay [4]; -4.1% in assay [5]; 2.4% in assay [6].

In the case of `Cc1ncc(C(N)=O)c(N)n1`, the growth inhibition is 21% in assay [1]; -2.05% in assay [2]; -11.6% in assay [3]; -42% in assay [4]; -13.6% in assay [5]; 8.3% in assay [6].

Consider `O=C(CC(O)(CCc1ccccc1)c1ccccc1)N1CCC(O)(c2ccccc2)CC1` (stereo unspecified), for which the growth inhibition in assay [1] was 97.2% (active); in assay [2], 98.5% (active); in assay [3], 98.2% (active); in assay [4], 97.6% (active); in assay [5] it was 97.8% (active); in assay [6], 98.2% (active).

Regarding `C/C(=N\NC(N)=S)c1ccc(C)cc1C`, the growth inhibition was 45.4% in assay [1]; -3.75% in assay [2]; 57% in assay [3]; 25.9% in assay [4]; 7.55% in assay [5]; 59.5% in assay [6].

Take `C=C(C)CN(CC(=C)C)C(C)=O`: the growth inhibition in assay [1] is 5.7%; in assay [2], -17.7%; in assay [3], -15.4%; in assay [4] it was -6.15%; in assay [5], -16.3%; in assay [6], -5.85%.

Take `NC1C2C3C=CC(C3)C12` (stereo unspecified): the growth inhibition was 12.5% in assay [1]; -3.85% in assay [2]; -5.75% in assay [3]; -28.9% in assay [4]; -5.2% in assay [5]; 8.95% in assay [6].

`Cc1c(O)c(=O)ccn1CCN`: the growth inhibition in assay [1] is 5.65%; in assay [2] it was -8.35%; in assay [3], 2.6%; in assay [4], -34%; in assay [5], -9.7%; in assay [6] it was 5.8%.

For the compound `C(#CCOc1ccc2c(c1)OCO2)COc1ccc2c(c1)OCO2`, the growth inhibition in assay [1] was 29%; in assay [2] it was 0.8%; in assay [3], -18.8%; in assay [4], -9.05%; in assay [5], -8.8%; in assay [6], 8.3%.

As for `O=C1CC2(C(=O)N1CN1CCOCC1)c1ccccc1-c1ccccc12`, the growth inhibition in assay [1] is -7.55%; in assay [2], -4.5%; in assay [3], 15.6%; in assay [4] it was 3.7%; in assay [5] it was 4.05%; in assay [6], -11.1%.

On to `CCCCCCCCCCCCCCCCOCC(CCl)OP(=O)(O)OP(=O)(O)OCC1OC(n2ccc(N)nc2=O)C(O)C1O` (stereo unspecified), for which the growth inhibition in assay [1] is -33.3%; in assay [2], -38.9%; in assay [3] it was 15.1%; in assay [4], -35%; in assay [5], -37.4%; in assay [6], -95.4%.

With `CC(C)c1ccc(/C=N\NC(=O)NNC(=O)c2ccccc2)cc1`, the growth inhibition was -3.05% in assay [1]; -4.25% in assay [2]; 11.6% in assay [3]; -95.8% in assay [4]; -2.85% in assay [5]; -8.25% in assay [6].

For `C=C1CCC1`, the growth inhibition in assay [1] is 1.05%; in assay [2], -11.5%; in assay [3] it was -14.7%; in assay [4] it was 10.6%; in assay [5], 6.05%; in assay [6], -3.35%.

On to `NC(=O)Nc1ccc([N+](=O)[O-])cc1`, for which the growth inhibition was 4.65% in assay [1]; -2.9% in assay [2]; -2.6% in assay [3]; -51.6% in assay [4]; -11.9% in assay [5]; 2.05% in assay [6].

Consider `CC(C)(C)C(=CS(=O)/N=C/c1ccccc1)C(C)(C)C` (stereo unspecified), for which the growth inhibition in assay [1] was -27.4%; in assay [2], -33%; in assay [3] it was -28.6%; in assay [4], -7%; in assay [5], -37%; in assay [6] it was -9.85%.

Turning to `CCOC(=O)c1cn(C)c2c1C(O)=C(C(=O)OC)CC(=O)N2`, the growth inhibition is 4.5% in assay [1]; 1.1% in assay [2]; -14.2% in assay [3]; 7.2% in assay [4]; -12.6% in assay [5]; -26.8% in assay [6].

For `O=C1C=Cn2cc(-c3ccccc3)c(-c3ccccc3)c21`, the growth inhibition in assay [1] was -13.3%; in assay [2], -10.3%; in assay [3], -14%; in assay [4], 19.9%; in assay [5] it was -18.1%; in assay [6] it was -9.2%.

For the compound `COc1ccc(C(C)c2cc3c(cc2OC)OCO3)cc1OC` (stereo unspecified), the growth inhibition is -4.95% in assay [1]; -6.7% in assay [2]; 11.1% in assay [3]; 5.2% in assay [4]; 16.9% in assay [5]; 25.3% in assay [6].

`O=c1[nH]cc(N=Cc2ccccc2O)c(=O)[nH]1.[Cl][Pt]`: the growth inhibition in assay [1] was 24.9%; in assay [2], 9.05%; in assay [3] it was 39%; in assay [4], 3.35%; in assay [5] it was 3.2%; in assay [6], 0.4%.

For the compound `COC(=O)C1=C(C)N(NC(=O)c2ccccc2)C(C)(O)C12CCOC2=O` (stereo unspecified), the growth inhibition in assay [1] was 1.25%; in assay [2], -8.35%; in assay [3] it was 5.85%; in assay [4] it was -53%; in assay [5], -9.65%; in assay [6], -5.15%.

For the compound `CC(C)N(C(=O)C12C3C4C5C3C1(C#N)C5C42)C(C)C` (stereo unspecified), the growth inhibition in assay [1] was 10.1%; in assay [2] it was 6.95%; in assay [3] it was 12.1%; in assay [4] it was 5.95%; in assay [5], 2.35%; in assay [6] it was -9.45%.

As for `O=C(O)C/C=C/CC(=O)O`, the growth inhibition in assay [1] was -2.25%; in assay [2] it was -13.5%; in assay [3] it was -2.7%; in assay [4] it was 4.45%; in assay [5] it was 15.4%; in assay [6] it was -3.15%.

On to `Cc1cc([N+](=O)[O-])ccc1NC(=O)C(=O)C(C(=O)c1ccccc1-c1ccccc1)C1OC(=O)c2ccccc21` (stereo unspecified), for which the growth inhibition was 12% in assay [1]; 12.4% in assay [2]; -5.4% in assay [3]; -52% in assay [4]; 6.8% in assay [5]; 41.5% in assay [6].

On to `O=C(N/C=C(/c1ccccc1)S(=O)Cc1ccccc1)Nc1ccccc1Cl` (stereo unspecified), for which the growth inhibition in assay [1] was -8.45%; in assay [2], -27.6%; in assay [3], 0.85%; in assay [4] it was -15.2%; in assay [5] it was -9.7%; in assay [6], -24.9%.

On to `Cc1cc(C)cc(N)c1`, for which the growth inhibition in assay [1] was 1.7%; in assay [2], -29.9%; in assay [3], -5.1%; in assay [4], -8.85%; in assay [5], -5.25%; in assay [6], -10%.

In the case of `Cc1cc(Cl)c(Cl)cc1NC(=O)C(Br)C(Br)c1ccccc1` (stereo unspecified), the growth inhibition in assay [1] was 75.8% (active); in assay [2], 71.3% (active); in assay [3], 74.3% (active); in assay [4], 68.7%; in assay [5], 78.5% (active); in assay [6] it was 82.2% (active).

Take `Nc1ccc(N(S(=O)(=O)c2ccccc2)S(=O)(=O)c2ccccc2)c(Cl)c1`: the growth inhibition in assay [1] was 77.3% (active); in assay [2], 45.8%; in assay [3], 82% (active); in assay [4], 39.5%; in assay [5], 69%; in assay [6], 78.7% (active).

For `C=CCN=C1NC(=O)C(CC(=O)Nc2cccc(Cl)c2)S1` (stereo unspecified), the growth inhibition in assay [1] was -41%; in assay [2] it was -25%; in assay [3], -34.2%; in assay [4], 6.85%; in assay [5], -36.5%; in assay [6], -22.4%.
